The panel holds about 83,000 compounds, 20% with a hit somewhere; the sample as a whole holds those more often.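 Treatment: one concentration, 48 hours, 96-well format. Scoring: percent growth, with anything below 10 considered active.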 Active and inactive are the calls of the source.
Tests used:
Assay in all cases: NCI-60 one-dose screen, 48 h (100 = growth as untreated, 0 = no growth, -100 = all killed)
Details in all cases: 10 µM unless noted
DU-145 prostate = tested on: DU-145 prostate
K-562 leukemia = tested on: K-562 leukemia
MALME-3M melanoma = tested on: MALME-3M melanoma
MDA-MB-231 breast = tested on: MDA-MB-231 breast
RXF 393 renal = tested on: RXF 393 renal
SF-268 CNS = tested on: SF-268 CNS
SF-295 CNS = tested on: SF-295 CNS
SF-539 CNS = tested on: SF-539 CNS
UACC-257 melanoma = tested on: UACC-257 melanoma
M14 melanoma = tested on: M14 melanoma
HCT-15 colon = tested on: HCT-15 colon
HT29 colon = tested on: HT29 colon
SNB-75 CNS = tested on: SNB-75 CNS
SNB-19 CNS = tested on: SNB-19 CNS
U251 CNS = tested on: U251 CNS
PC-3 prostate = tested on: PC-3 prostate
SK-MEL-5 melanoma = tested on: SK-MEL-5 melanoma
UACC-62 melanoma = tested on: UACC-62 melanoma
LOX IMVI melanoma = tested on: LOX IMVI melanoma
SK-MEL-28 melanoma = tested on: SK-MEL-28 melanoma

Measured: growth

Clc1cccc(Cl)c1/C=C/c1cc(/C=C/c2c(Cl)cccc2Cl)[nH]n1
active: RXF 393 renal 6.46% | SF-539 CNS -43.7% | M14 melanoma 5.51%
inactive: DU-145 prostate 17% | K-562 leukemia 12% | MALME-3M melanoma 60.1% | MDA-MB-231 breast 13.1% | SF-268 CNS 53.2% | SF-295 CNS 20.9% | UACC-257 melanoma 58.6% | HCT-15 colon 27.7% | HT29 colon 10.7% | SNB-75 CNS 11% | SNB-19 CNS 25.9% | U251 CNS 20.3% | PC-3 prostate 30.8% | SK-MEL-5 melanoma 22.9% | UACC-62 melanoma 38.8% | LOX IMVI melanoma 46.3% | SK-MEL-28 melanoma 46.2%

Cc1ccc(S(=O)(=O)NCC[C@@H]2C[C@H]2c2cc3ccccc3s2)cc1
inactive: DU-145 prostate 101% | K-562 leukemia 85.1% | MALME-3M melanoma 99.8% | MDA-MB-231 breast 92.5% | RXF 393 renal 103% | SF-268 CNS 93.3% | SF-295 CNS 103% | SF-539 CNS 98.3% | UACC-257 melanoma 108% | M14 melanoma 108% | HCT-15 colon 101% | HT29 colon 107% | SNB-75 CNS 82.7% | SNB-19 CNS 95.6% | U251 CNS 98.6% | PC-3 prostate 99.8% | SK-MEL-5 melanoma 102% | UACC-62 melanoma 68.1% | LOX IMVI melanoma 96.7% | SK-MEL-28 melanoma 105%

CCc1ccccc1-n1c(-c2ccc(Cl)cc2)cc(-c2ccc(OC)cc2)c(C#N)c1=O
inactive: DU-145 prostate 94.6% | K-562 leukemia 101% | MALME-3M melanoma 148% | MDA-MB-231 breast 92.7% | RXF 393 renal 97.5% | SF-268 CNS 93.4% | SF-295 CNS 93.2% | SF-539 CNS 102% | UACC-257 melanoma 112% | M14 melanoma 93.4% | HCT-15 colon 99.6% | HT29 colon 103% | SNB-75 CNS 93% | SNB-19 CNS 105% | U251 CNS 114% | PC-3 prostate 84.1% | SK-MEL-5 melanoma 101% | UACC-62 melanoma 89.1% | LOX IMVI melanoma 89.6% | SK-MEL-28 melanoma 109%

Cc1c(C(=O)NC(Cc2ccccc2)C(O)C(=O)NCc2ccc(F)cc2)[nH]c2ccccc2c1=O (stereo not given)
inactive: DU-145 prostate 109% | K-562 leukemia 94.2% | MALME-3M melanoma 111% | MDA-MB-231 breast 102% | RXF 393 renal 114% | SF-268 CNS 104% | SF-295 CNS 103% | SF-539 CNS 108% | UACC-257 melanoma 103% | M14 melanoma 109% | HCT-15 colon 103% | HT29 colon 102% | SNB-75 CNS 99.1% | SNB-19 CNS 100% | U251 CNS 90.2% | PC-3 prostate 103% | SK-MEL-5 melanoma 103% | UACC-62 melanoma 111% | LOX IMVI melanoma 101% | SK-MEL-28 melanoma 107%

COc1ccc(NC(=O)CSc2nnc(-c3cc(-c4ccc(S(N)(=O)=O)cc4)nc4ccccc34)n2-c2ccccc2)cc1
inactive: DU-145 prostate 96.6% | K-562 leukemia 66.4% | MALME-3M melanoma 77.5% | MDA-MB-231 breast 72.8% | RXF 393 renal 81.9% | SF-268 CNS 68.6% | SF-295 CNS 94.5% | SF-539 CNS 78.4% | UACC-257 melanoma 103% | M14 melanoma 86.1% | HCT-15 colon 89% | HT29 colon 86.4% | SNB-75 CNS 55.7% | SNB-19 CNS 82.5% | U251 CNS 85.5% | PC-3 prostate 65.9% | SK-MEL-5 melanoma 74.6% | UACC-62 melanoma 65.3% | LOX IMVI melanoma 90.3% | SK-MEL-28 melanoma 80.6%

Fc1c[c-]c(-c2ccccn2)c(F)c1.[CH3-].[Pt+2].c1ccc(P(C[PH+](c2ccccc2)c2ccccc2)c2ccccc2)cc1
active: DU-145 prostate 5.54% | K-562 leukemia 4.93% | MALME-3M melanoma -83.2% | MDA-MB-231 breast -59% | RXF 393 renal -82.3% | SF-295 CNS 6.1% | SF-539 CNS -86.3% | UACC-257 melanoma -4.95% | M14 melanoma -20% | HCT-15 colon -51.4% | HT29 colon 1.16% | SNB-75 CNS -14.1% | SNB-19 CNS -54.8% | U251 CNS -71.7% | PC-3 prostate -33.2% | SK-MEL-5 melanoma -97.1% | UACC-62 melanoma -18.7% | LOX IMVI melanoma -92.9% | SK-MEL-28 melanoma -51.2%
inactive: SF-268 CNS 16.9%

O=Cc1c[nH]c2ccc(-c3csc4ccccc34)cc12
active: K-562 leukemia 8.16% | SF-295 CNS -22.6%
inactive: DU-145 prostate 80% | MALME-3M melanoma 44.4% | MDA-MB-231 breast 45.7% | RXF 393 renal 45.3% | SF-268 CNS 44.5% | SF-539 CNS 30.9% | UACC-257 melanoma 39.3% | M14 melanoma 23.5% | HCT-15 colon 29% | HT29 colon 16.5% | SNB-75 CNS 39.9% | SNB-19 CNS 34.3% | U251 CNS 25.2% | PC-3 prostate 61.9% | SK-MEL-5 melanoma 61% | UACC-62 melanoma 34% | LOX IMVI melanoma 39.5% | SK-MEL-28 melanoma 69.8%

CCOC(=O)c1c(-c2ccc(Cl)cc2)c(C#N)c(=O)n(-c2ccccc2CC)c1N
inactive: DU-145 prostate 93.5% | K-562 leukemia 77.6% | MALME-3M melanoma 100% | MDA-MB-231 breast 90.8% | RXF 393 renal 111% | SF-268 CNS 86.8% | SF-295 CNS 74.3% | SF-539 CNS 100% | UACC-257 melanoma 113% | M14 melanoma 105% | HCT-15 colon 89.7% | HT29 colon 110% | SNB-75 CNS 89.8% | SNB-19 CNS 120% | U251 CNS 90% | PC-3 prostate 77.5% | SK-MEL-5 melanoma 85.1% | UACC-62 melanoma 68.8% | LOX IMVI melanoma 95% | SK-MEL-28 melanoma 99.3%

From PubChem BioAssay (NCI)
